# From publication PMC7156710, “The Sox2 transcription factor binds RNA”
# Legend:
# Test in all cases: fluorescence anisotropy; 10 mM Tris-HEPES pH 7.5, 8% Ficoll, 0.05% NP-40, 135 mM KCl, 15 mM NaCl, 1 mM DTT, 0.1 mg/mL BSA; 2 nM DNA or 3 nM RNA; low values mean tight binding
# Conditions in all cases: protein: recombinant; tags: N-terminal His6 and thrombin site, not removed; label: 3' fluorescein; hairpin; structured_RNA
# [1] = target: Sox2-HMG (His6 retained) Q61A (Homo sapiens, UniProt P48431 38-121, Q61A)
# Sox2-HMG (His6 retained) Q61A, sequence (P48431 other isoform, or with tags, fused parts or gaps Q61A | Q61A Q61A): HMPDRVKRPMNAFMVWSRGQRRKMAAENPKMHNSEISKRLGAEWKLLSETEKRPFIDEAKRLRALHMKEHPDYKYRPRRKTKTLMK
# How it was run: (§1)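 Polarization on a CLARIOstar was recorded for His6-tagged, Ni-NTA-purified Sox2-HMG domains bearing alanine substitutions introduced by site-directed mutagenesis, titrated for no less than 1 h in Tris-HEPES pH 7.5 binding buffer against 2 nM fluorescein-labeled DNA or 3 nM fluorescein-labeled RNA. Triplicate titrations were each read three times. Dissociation constants were derived in Kaleidagraph and expressed as a ratio of mutant to wild type.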
# [2] = target: Sox2-HMG (His6 retained) R88A (Homo sapiens, UniProt P48431 38-121, R88A)
# Sox2-HMG (His6 retained) R88A, sequence (P48431 other isoform, or with tags, fused parts or gaps R88A | R88A R88A): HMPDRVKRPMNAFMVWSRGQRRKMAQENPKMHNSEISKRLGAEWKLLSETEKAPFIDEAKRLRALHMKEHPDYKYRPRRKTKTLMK
# How it was run: as §1
# [3] = target: Sox2-HMG (His6 retained) K73A (Homo sapiens, UniProt P48431 38-121, K73A)
# Sox2-HMG (His6 retained) K73A, sequence (P48431 other isoform, or with tags, fused parts or gaps K73A | K73A K73A): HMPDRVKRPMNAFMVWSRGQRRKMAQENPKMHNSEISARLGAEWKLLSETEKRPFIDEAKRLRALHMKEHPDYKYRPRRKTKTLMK
# How it was run: as §1
# [4] = target: Sox2-HMG (His6 retained) E86A (Homo sapiens, UniProt P48431 38-121, E86A)
# Sox2-HMG (His6 retained) E86A, sequence (P48431 other isoform, or with tags, fused parts or gaps E86A | E86A E86A): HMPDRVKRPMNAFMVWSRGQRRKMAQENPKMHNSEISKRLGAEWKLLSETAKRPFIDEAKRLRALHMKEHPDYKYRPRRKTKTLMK
# How it was run: as §1
# [5] = target: Sox2-HMG (His6 retained) R53A (Homo sapiens, UniProt P48431 38-121, R53A)
# Sox2-HMG (His6 retained) R53A, sequence (P48431 other isoform, or with tags, fused parts or gaps R53A | R53A R53A): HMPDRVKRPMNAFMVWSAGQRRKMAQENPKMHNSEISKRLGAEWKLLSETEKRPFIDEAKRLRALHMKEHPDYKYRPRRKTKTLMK
# How it was run: as §1
# [6] = target: Sox2-HMG (His6 retained) R113A (Homo sapiens, UniProt P48431 38-121, R113A)
# Sox2-HMG (His6 retained) R113A, sequence (P48431 other isoform, or with tags, fused parts or gaps R113A | R113A R113A): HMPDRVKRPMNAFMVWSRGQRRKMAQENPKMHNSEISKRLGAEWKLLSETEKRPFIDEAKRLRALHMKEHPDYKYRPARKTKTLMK
# How it was run: as §1
# [7] = target: Sox2-HMG (His6 retained) T85A (Homo sapiens, UniProt P48431 38-121, T85A)
# Sox2-HMG (His6 retained) T85A, sequence (P48431 other isoform, or with tags, fused parts or gaps T85A | T85A T85A): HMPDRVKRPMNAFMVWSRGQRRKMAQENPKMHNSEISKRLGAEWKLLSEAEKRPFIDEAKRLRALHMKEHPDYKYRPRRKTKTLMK
# How it was run: as §1
# [8] = target: Sox2-HMG (His6 retained) M49A (Homo sapiens, UniProt P48431 38-121, M49A)
# Sox2-HMG (His6 retained) M49A, sequence (P48431 other isoform, or with tags, fused parts or gaps M49A | M49A M49A): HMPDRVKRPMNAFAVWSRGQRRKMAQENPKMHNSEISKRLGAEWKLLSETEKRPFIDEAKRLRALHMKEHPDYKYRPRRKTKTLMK
# How it was run: as §1
# [9] = target: Sox2-HMG (His6 retained) R56A (Homo sapiens, UniProt P48431 38-121, R56A)
# Sox2-HMG (His6 retained) R56A, sequence (P48431 other isoform, or with tags, fused parts or gaps R56A | R56A R56A): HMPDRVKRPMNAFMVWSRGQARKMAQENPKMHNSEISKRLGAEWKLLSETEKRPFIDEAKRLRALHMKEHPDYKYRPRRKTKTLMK
# How it was run: as §1
# [10] = target: Sox2-HMG (His6 retained) K80A (Homo sapiens, UniProt P48431 38-121, K80A)
# Sox2-HMG (His6 retained) K80A, sequence (P48431 other isoform, or with tags, fused parts or gaps K80A | K80A K80A): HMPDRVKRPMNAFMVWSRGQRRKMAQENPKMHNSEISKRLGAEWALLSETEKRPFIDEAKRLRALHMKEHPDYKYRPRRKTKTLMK
# How it was run: as §1
# [11] = target: Sox2-HMG (His6 retained) Y110A (Homo sapiens, UniProt P48431 38-121, Y110A)
# Sox2-HMG (His6 retained) Y110A, sequence (P48431 other isoform, or with tags, fused parts or gaps Y110A | Y110A Y110A): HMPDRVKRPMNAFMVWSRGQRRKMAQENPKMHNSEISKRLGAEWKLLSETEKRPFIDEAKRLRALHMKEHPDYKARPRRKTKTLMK
# How it was run: as §1
# [12] = target: Sox2-HMG (His6 retained) K103A (Homo sapiens, UniProt P48431 38-121, K103A)
# Sox2-HMG (His6 retained) K103A, sequence (P48431 other isoform, or with tags, fused parts or gaps K103A | K103A K103A): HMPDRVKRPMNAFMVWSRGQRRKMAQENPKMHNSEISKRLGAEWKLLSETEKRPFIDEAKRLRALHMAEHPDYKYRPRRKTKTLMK
# How it was run: as §1
# [13] = target: Sox2-HMG (His6 retained) K109A (Homo sapiens, UniProt P48431 38-121, K109A)
# Sox2-HMG (His6 retained) K109A, sequence (P48431 other isoform, or with tags, fused parts or gaps K109A | K109A K109A): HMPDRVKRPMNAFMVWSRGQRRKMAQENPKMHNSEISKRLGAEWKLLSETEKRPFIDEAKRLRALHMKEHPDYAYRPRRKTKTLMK
# How it was run: as §1
# [14] = target: Sox2-HMG (His6 retained) R43A (Homo sapiens, UniProt P48431 38-121, R43A)
# Sox2-HMG (His6 retained) R43A, sequence (P48431 other isoform, or with tags, fused parts or gaps R43A | R43A R43A): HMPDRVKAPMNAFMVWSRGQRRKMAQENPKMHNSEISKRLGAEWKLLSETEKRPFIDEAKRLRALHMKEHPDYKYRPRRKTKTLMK
# How it was run: as §1
# [15] = target: Sox2-HMG (His6 retained) R57A (Homo sapiens, UniProt P48431 38-121, R57A)
# Sox2-HMG (His6 retained) R57A, sequence (P48431 other isoform, or with tags, fused parts or gaps R57A | R57A R57A): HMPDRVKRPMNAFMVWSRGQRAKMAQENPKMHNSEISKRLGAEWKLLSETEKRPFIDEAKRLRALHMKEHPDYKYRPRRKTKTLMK
# How it was run: as §1
# [16] = target: Sox2-HMG (His6 retained) R98A (Homo sapiens, UniProt P48431 38-121, R98A)
# Sox2-HMG (His6 retained) R98A, sequence (P48431 other isoform, or with tags, fused parts or gaps R98A | R98A R98A): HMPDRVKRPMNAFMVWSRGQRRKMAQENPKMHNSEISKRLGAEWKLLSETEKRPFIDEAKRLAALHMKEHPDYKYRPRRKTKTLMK
# How it was run: as §1
# [17] = target: Sox2-HMG (His6 retained) N68A (Homo sapiens, UniProt P48431 38-121, N68A)
# Sox2-HMG (His6 retained) N68A, sequence (P48431 other isoform, or with tags, fused parts or gaps N68A | N68A N68A): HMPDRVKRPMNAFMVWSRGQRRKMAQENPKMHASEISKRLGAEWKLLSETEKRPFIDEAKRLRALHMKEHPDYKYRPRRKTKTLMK
# How it was run: as §1
# [18] = target: Sox2-HMG (His6 retained) P112A (Homo sapiens, UniProt P48431 38-121, P112A)
# Sox2-HMG (His6 retained) P112A, sequence (P48431 other isoform, or with tags, fused parts or gaps P112A | P112A P112A): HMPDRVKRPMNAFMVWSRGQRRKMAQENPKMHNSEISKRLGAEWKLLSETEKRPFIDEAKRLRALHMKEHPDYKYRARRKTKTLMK
# How it was run: as §1
# [19] = target: Sox2-HMG (His6 retained) N46A (Homo sapiens, UniProt P48431 38-121, N46A)
# Sox2-HMG (His6 retained) N46A, sequence (P48431 other isoform, or with tags, fused parts or gaps N46A | N46A N46A): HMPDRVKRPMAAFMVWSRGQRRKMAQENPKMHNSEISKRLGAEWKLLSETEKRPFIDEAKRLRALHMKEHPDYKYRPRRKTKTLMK
# How it was run: as §1
# [20] = target: Sox2-HMG (His6 retained) K65A (Homo sapiens, UniProt P48431 38-121, K65A)
# Sox2-HMG (His6 retained) K65A, sequence (P48431 other isoform, or with tags, fused parts or gaps K65A | K65A K65A): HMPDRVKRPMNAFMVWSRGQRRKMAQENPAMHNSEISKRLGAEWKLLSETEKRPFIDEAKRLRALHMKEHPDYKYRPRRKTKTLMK
# How it was run: as §1
# [21] = target: Sox2-HMG (His6 retained) H101A (Homo sapiens, UniProt P48431 38-121, H101A)
# Sox2-HMG (His6 retained) H101A, sequence (P48431 other isoform, or with tags, fused parts or gaps H101A | H101A H101A): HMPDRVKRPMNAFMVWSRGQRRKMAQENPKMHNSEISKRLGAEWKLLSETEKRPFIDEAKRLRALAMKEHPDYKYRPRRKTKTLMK
# How it was run: as §1
# [22] = target: Sox2-HMG (His6 retained) P64A (Homo sapiens, UniProt P48431 38-121, P64A)
# Sox2-HMG (His6 retained) P64A, sequence (P48431 other isoform, or with tags, fused parts or gaps P64A | P64A P64A): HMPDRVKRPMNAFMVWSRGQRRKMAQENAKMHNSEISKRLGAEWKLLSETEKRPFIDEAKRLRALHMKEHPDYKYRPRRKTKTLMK
# How it was run: as §1
# [23] = target: Sox2-HMG (His6 retained) M66A (Homo sapiens, UniProt P48431 38-121, M66A)
# Sox2-HMG (His6 retained) M66A, sequence (P48431 other isoform, or with tags, fused parts or gaps M66A | M66A M66A): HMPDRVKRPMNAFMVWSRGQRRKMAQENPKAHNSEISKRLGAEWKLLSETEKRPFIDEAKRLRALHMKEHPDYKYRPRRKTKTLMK
# How it was run: as §1
# [24] = target: Sox2-HMG (His6 retained) H105A (Homo sapiens, UniProt P48431 38-121, H105A)
# Sox2-HMG (His6 retained) H105A, sequence (P48431 other isoform, or with tags, fused parts or gaps H105A | H105A H105A): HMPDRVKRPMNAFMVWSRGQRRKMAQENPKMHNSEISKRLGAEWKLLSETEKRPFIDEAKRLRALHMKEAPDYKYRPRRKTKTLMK
# How it was run: as §1
sequence,measurement,setting,value
GGUCUUAAGGUGCGGGCGAAAGUCUGUACCUCUGGGACC,binding signal,[1],0.8 ± 0.5 Kd(mutant)/Kd(WT)
same,binding signal,[2],0.7 ± 0.2 Kd(mutant)/Kd(WT)
same,binding signal,[3],6.9 ± 0.2 Kd(mutant)/Kd(WT)
same,binding signal,[4],0.9 ± 0.6 Kd(mutant)/Kd(WT)
same,binding signal,[5],1.7 ± 0.6 Kd(mutant)/Kd(WT)
same,binding signal,[6],3.1 ± 1.3 Kd(mutant)/Kd(WT)
same,binding signal,[7],0.9 ± 0.3 Kd(mutant)/Kd(WT)
same,binding signal,[8],0.7 ± 0.4 Kd(mutant)/Kd(WT)
same,binding signal,[9],3 ± 0.3 Kd(mutant)/Kd(WT)
same,binding signal,[10],40 ± 15 Kd(mutant)/Kd(WT)
same,binding signal,[11],1.7 ± 0.6 Kd(mutant)/Kd(WT)
same,binding signal,[12],2.5 ± 1.1 Kd(mutant)/Kd(WT)
same,binding signal,[13],7.4 ± 2.5 Kd(mutant)/Kd(WT)
same,binding signal,[14],2.8 ± 0.6 Kd(mutant)/Kd(WT)
same,binding signal,[15],1.3 ± 0.5 Kd(mutant)/Kd(WT)
same,binding signal,[16],5.5 ± 1.9 Kd(mutant)/Kd(WT)
same,binding signal,[17],1 ± 0.1 Kd(mutant)/Kd(WT)
same,binding signal,[18],1.8 ± 0.8 Kd(mutant)/Kd(WT)
same,binding signal,[19],3.5 ± 1.1 Kd(mutant)/Kd(WT)
same,binding signal,[20],2.6 ± 0.7 Kd(mutant)/Kd(WT)
same,binding signal,[21],2.2 ± 0.9 Kd(mutant)/Kd(WT)
same,binding signal,[22],2 ± 0.7 Kd(mutant)/Kd(WT)
same,binding signal,[23],1.3 ± 0.5 Kd(mutant)/Kd(WT)
same,binding signal,[24],2 ± 1 Kd(mutant)/Kd(WT)
